The labels stand for the following.
B1: chr1:20742972:20743075:-|3pUTR|ENSG00000127483|unk|FALSE|unique (ssRNA)
RNA: GGGAGUUCUACAGUCCGACGAUCUAACCCUUUCUUAUUUGUAUUUGUUUUAGUAUUGUGAAGUUGUGUUAAAUAGUACUAGCUAGAAAUACAAAUUUCUGGUUAUCAUUUCUCUUCCCUGUGGCACUUGACAUUUUAAUUGUCCAACAGAGGAUUGAGCAUCA
B2: chr17:58090057:58090109:+|3pUTR|ENSG00000264364|msi1_unk|FALSE|overlapping (ssRNA)
RNA: GGGAGUUCUACAGUCCGACGAUCGGGUAGGAUUAGCUUGAAUCUUUUUUUUCUUUACAUUUUUCUCCUGUCUGCUCCCUGCUUAGCCCUCAGUUUCCUCAUUCCUCUGGAGUUCUCUUAGAGCAGCCCCUGUUGUUAGUUGGCCAACAGAGGAUUGAGCAUCA
B3: chr3:15254852:15254953:-|3pUTR|ENSG00000131370|msi1|total|mutant (ssRNA)
RNA: GGGAGUUCUACAGUCCGACGAUCAAACUGUUAAUUCUGUCACAGCCUGUAUAUUUCCGUCAUUUGUAAAUCUCUUCAUACAACCGUGACUUCUUUUUUGACUGAUACAGUAUCUUAAUUACAAGGUUAUUUUGUACUUGUCUUCAACAGAGGAUUGAGCAUCA
B4: chr7:123541454:123541562:-|3pUTR|ENSG00000128609|unk|total|mutant (ssRNA)
RNA: GGGAGUUCUACAGUCCGACGAUCUCCACCGUGUCAUUUUAUUUCCGUCAUUAUUGAAUUAUACCAUUUACUCUGUUUUCUUACCGUCUUAAUUUUAUUAUAUUUUGUUGUUACUGUAUUAUAUUUGAAAACCUUCAAAUCCGACAACAGAGGAUUGAGCAUCA
B5: chr19:57593639:57593745:+|3pUTR|ENSG00000171649|unk|FALSE|unique (ssRNA)
RNA: GGGAGUUCUACAGUCCGACGAUCUGAACCUUCUUAUUUCUCUACAUUCUUGCCAUACUUGGUAUGGUUAGUCUUUUUAAUUUUAGUUGUUUUAAUAGCUGUAUAAUAGCAUCUGUCUGUGAUUUUAUUGCAUUUUUCUGGUAUCAACAGAGGAUUGAGCAUCA
B6: chr19:57593639:57593745:+|3pUTR|ENSG00000171649|unk|total|mutant (ssRNA)
RNA: B5 RNA with U68C, A69C, U83C, A84C, U95C, A96C, U106C, A107C
B7: chr1:228494639:228494729:+|3pUTR|ENSG00000168159|msi1_unk|FALSE|overlapping (ssRNA)
RNA: GGGAGUUCUACAGUCCGACGAUCGCCAUCGUGUCUCAUCUUGCUGUUAUCUCUAGCUCUUUCCCUCCUCCCAUUUCCUUUAGUAGUUGAAUUUUGCAAAGCUUGUAGCAGUAGCUCAGUUGCCUGCAGCAUCCUUGUGUGUAGCAACAGAGGAUUGAGCAUCA
B8: chr10:30313878:30313980:-|CDS|ENSG00000107951|unk|total|mutant (ssRNA)
RNA: GGGAGUUCUACAGUCCGACGAUCUGUUUUUAUAUUUAAGCCCUUCAUGUACUUACUCAUUUUUUCUUCUGUGUAAUAAUCUACCGGGAAGGGAGCAAAACAAACCUGAUUCUUCUCCUCUGUACAUUCAGAAUCCAUUUGAAACAACAGAGGAUUGAGCAUCA
B9: chr1:228494639:228494729:+|3pUTR|ENSG00000168159|msi1_unk|total|mutant (ssRNA)
RNA: GGGAGUUCUACAGUCCGACGAUCGCCAUCGUGUCUCAUCUUGCUGUUAUCUCCCGCUCUUUCCCUCCUCCCAUUUCCUUCCGCCGUUGAAUUUUGCAAAGCUUGCCGCAGCCGCUCAGUUGCCUGCAGCAUCCUUGUGUGCCGCAACAGAGGAUUGAGCAUCA
B10: chr12:39618871:39619093:-|CDS|ENSG00000173208|unk|total|mutant (ssRNA)
RNA: GGGAGUUCUACAGUCCGACGAUCUAUUAUGAUGUUCUCCCAAUCUGUGGCUCACUUGUAUUCCAAUCUGACCAAACCUAUUUCCGAUGUAAUGCUGACCUCCUAUACACUCAUUCAAACUGCUACAUCCAGAGGAGCAAGCCCCAACAGAGGAUUGAGCAUCA
B11: chr8:17753977:17754079:-|CDS|ENSG00000129422|unk|FALSE|bound_elsewhere (ssRNA)
RNA: GGGAGUUCUACAGUCCGACGAUCAAAAAAGCAGAAAUUCUAAUUAACAAGACACAUAAGCAGCAGUUUAAUAAACUCAUUACUAGCCAGGCUGUGCAUGUUACAACUCAUUCUAAAAAUGCUUCACACAGGGUUCCAAGAACACAACAGAGGAUUGAGCAUCA
B12: chr1:152032676:152032810:-|CDS|ENSG00000163191|unk|FALSE|unique (ssRNA)
RNA: GGGAGUUCUACAGUCCGACGAUCGGACCCUGGUGUCCUUGACCGCAUGAUGAAGAAACUGGACACCAACAGUGAUGGUCAGCUAGAUUUCUCAGAAUUUCUUAAUCUGAUUGGUGGCCUAGCUAUGGCUUGCCAUGACUCCUUCAACAGAGGAUUGAGCAUCA
B13: chr2:27041412:27041530:+|3pUTR|ENSG00000119777|msi1_unk|total|mutant (ssRNA)
RNA: GGGAGUUCUACAGUCCGACGAUCACUUCAAAAUGCCCAGCCUGCCCCAAAUGCCUCUAAGCCCCUCCCUGUCCCCUCCCUUGCCGUCCUACUUCUUCCAACUUUCCAUUCCCCAUCAUGCUGGGGGUCUUGGUCACAAGGCUCCAACAGAGGAUUGAGCAUCA
B14: chr11:49981574:49982501:-|CDS|ENSG00000221954|control|control|control (ssRNA)
RNA: GGGAGUUCUACAGUCCGACGAUCGAACAAUAGCUUGGAGGGGAGGUGUAAAGCCCUCUCCACCUGUAUUUCUCACAUCAUAGUAGUUGUCUUAUUCUUUGUGCCCUGUAUAUUUGUGUAUCUGCGCUCAGUGACCACUCUGCCCAACAGAGGAUUGAGCAUCA
B15: chr12:39553730:39553837:-|3pUTR|ENSG00000173208|unk|FALSE|unique (ssRNA)
RNA: GGGAGUUCUACAGUCCGACGAUCGAAGUAUGUUAAGCUAAGCACAGAGAAAAAAAGGCAGCAAGACAUGUUUUAUAAGAUUUUAGCAUUAAGGAAGUAUAUGAUCUGACUUUUCAGAAGAAAAUAAACAAAUGCAUUAUGUAACAACAGAGGAUUGAGCAUCA
B16: chr15:83017406:83017507:-|3pUTR|ENSG00000064726|msi1|total|mutant (ssRNA)
RNA: GGGAGUUCUACAGUCCGACGAUCGGCCUAAUAAAAUGCCCAAGAAAAUAUUCAGUGCAUUUACCGAGAAGGAUAUUUUGCCGCCGUACCGUAAUGUGUUAUGCCGUACAGUUUUAAAGCUAUAAAUGGAAUUUUGUGUAAAUUCAACAGAGGAUUGAGCAUCA
B17: chr15:34980028:34980129:-|3pUTR|ENSG00000198146|msi1|FALSE|unique (ssRNA)
RNA: GGGAGUUCUACAGUCCGACGAUCGGUUCUGUUAUUUAAGCCUGUUCUAAGUUUGAUCAAAUGGCAAUGACUAGGUCUAGUUUUAGUUUUUAUUUUUGCAGGAGUCUAUUGCUAAAGAAUUUUAUUUUGAUGCUUGUUAAAUUUCAACAGAGGAUUGAGCAUCA
B18: ENSG00000070961:be:win_4501|3pUTR|ENSG00000070961|bound_else_gene|NA|bound_elsewhere_windowed (ssRNA)
RNA: GGGAGUUCUACAGUCCGACGAUCCCUUUUGUUCAGAAUUUAGUAGAUUGUUUAAUGCAGGACAUCAACUACAUAAUGAAAGAUGCUUGAAAUGCUUUUGUUAUUUCAGGCAAAUCAAAUUAAAUCAGACUAUCAAACUACAAGCAACAGAGGAUUGAGCAUCA
B19: ENSG00000070961:be:win_5801|3pUTR|ENSG00000070961|bound_else_gene|NA|bound_elsewhere_windowed (ssRNA)
RNA: GGGAGUUCUACAGUCCGACGAUCGAAAAGGGAAAUGUUUUCAGUUUUCUUUUUUAUUUUGGUUAUGCUUAAAUAUGAAUGUAAUUACCAAAAGAUUUAGAAGUGCAUGUGCUUUGGAGGAUUUGUAUUGAGCUUUUACAGUAUCAACAGAGGAUUGAGCAUCA
B20: chr11:35231809:35232301:+|3pUTR|ENSG00000026508|msi1|FALSE|unique (ssRNA)
RNA: GGGAGUUCUACAGUCCGACGAUCACAACACCAAGAAUUGAUUUUGUAGCCAACAUUCAUUCAAUACUGUUAUAUCAGAGGAGUAGGAGAGAGGAAACAUUUGACUUAUCUGGAAAAGCAAAAUGUACUUAAGAAUAAGAAUAACAACAGAGGAUUGAGCAUCA
B21: ENSG00000114744:stop:overlap|stop_codon|ENSG00000114744|stop_codon|NA|stop_codon (ssRNA)
RNA: GGGAGUUCUACAGUCCGACGAUCAACAAGCAUUGGAAGAGAUGAAGACAAAUCACUGUAGGAGAGUUGUUCGCAACAUCAAGUAGUACCAGUUUUAAGGUUUUAAUUCAUUUGAAUCACUUAUGAAUUGAUGAUAUACAGCAACAACAGAGGAUUGAGCAUCA
B22: chr15:83017406:83017507:-|3pUTR|ENSG00000064726|msi1|FALSE|unique (ssRNA)
RNA: B16 RNA with C63U, C64A, C80U, C81A, C83U, C84A, C88U, C89A, C103U, C104A
B23: chr7:157269180:157269282:+|3pUTR|ENSG00000009335|unk|FALSE|unique (ssRNA)
RNA: GGGAGUUCUACAGUCCGACGAUCAUUUUAGGUUGUUUUAUGUUGAAUGUUCUAUAUCUUAUUAGUUAAUUUGUAUAUUUUAUUAGUAUUUUGGAAAUAGCAUAUCUGAGACUGAAGAGAAAUUGACAAUUCACUUAUUUGUGGCAACAGAGGAUUGAGCAUCA
B24: chr10:11920118:11920232:-|3pUTR|ENSG00000151461|unk|FALSE|unique (ssRNA)
RNA: GGGAGUUCUACAGUCCGACGAUCGUAGUAUAUUUAGUCGGAGAGCACAUCUGUAUGCGACAACUUGAUUACAUCUUUUUUUCUAGCUAUUUUGCAUUUUUUCUUUUACCAUGUUUCAGUUUCUGCAUGUAGAUUUAAAUAAAACAACAGAGGAUUGAGCAUCA
B25: chr15:34980028:34980129:-|3pUTR|ENSG00000198146|msi1|total|mutant (ssRNA)
RNA: B17 RNA with U71C, A72C, U77C, A78C, U83C, A84C
B26: chr10:11920118:11920232:-|3pUTR|ENSG00000151461|unk|total|mutant (ssRNA)
RNA: B24 RNA with U25C, A26C, U34C, A35C, U83C, A84C, U129C, A130C

Substitutions are numbered along the chain they refer to. The full ranking holds about 5,800 sequences; the median of “enrichment r” is about 0.54, and the highest 2% start at about 16. The entries come from a sample that favours the highest values as a whole.

MSI1 full-length, sequence (Q61474 whole entry): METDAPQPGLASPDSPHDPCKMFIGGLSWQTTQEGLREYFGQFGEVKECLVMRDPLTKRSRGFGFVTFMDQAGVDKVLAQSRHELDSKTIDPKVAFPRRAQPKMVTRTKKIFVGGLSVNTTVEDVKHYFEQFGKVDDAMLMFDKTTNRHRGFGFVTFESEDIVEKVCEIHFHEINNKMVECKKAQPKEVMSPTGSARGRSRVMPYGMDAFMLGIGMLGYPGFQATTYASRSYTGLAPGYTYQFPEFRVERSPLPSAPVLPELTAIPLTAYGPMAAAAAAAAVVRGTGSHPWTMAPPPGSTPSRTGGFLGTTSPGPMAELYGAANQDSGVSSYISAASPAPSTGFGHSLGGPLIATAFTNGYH

This assay has as its target MSI1 full-length (mouse, UniProt Q61474 1-362). Put plainly: nsRBNS (natural sequence RNA bind-n-seq); RBNS binding buffer (assumed for nsRBNS): 25 mM Tris pH 7.5, 150 mM KCl, 3 mM MgCl2, 0.01% Triton X-100, 500 ug/ml BSA, 20 U/ml SUPERase-In, 4 C; UNK is unkempt and MSI1 is Musashi-1; names of the RNAs are library labels; protein concentration not given here; high values mean tight binding.
B1 yielded a binding signal of 3.75 enrichment R.
For B2 the value was 4.46 enrichment R; for B3, 0.393 enrichment R.
Next, B4: 37 enrichment R; B5: 19.1 enrichment R; B6: 1.4 enrichment R.
Next, B7: 21.5 enrichment R.
Turning to B8, the binding signal came out at 0.482 enrichment R.
B9 displayed a binding signal of 0.702 enrichment R.
Next, B10: 0.621 enrichment R; B11: 2.45 enrichment R.
Next, B12: 0.264 enrichment R.
In turn, B13 returned a binding signal of 0.832 enrichment R.
B14 displayed a binding signal of 2.83 enrichment R.
Next, B15: 2.43 enrichment R.
Next, B16: 0.489 enrichment R.
For B17 the value was 77.2 enrichment R; for B18, 0.644 enrichment R; for B19, 1.05 enrichment R.
B20 came in with a binding signal of 0.807 enrichment R.
For B21 the value was 16.3 enrichment R.
For B22 the value was 44.9 enrichment R.
For B23 the value was 12.7 enrichment R; for B24, 23.3 enrichment R.
B25 came in with a binding signal of 0.774 enrichment R.
Turning to B26, the binding signal was found to be 0.709 enrichment R.

The record behind these values is PMC12136788.
